Screening data from PubChem.
DAX1 inh-1: inhibitors of DAX1 repression of SF-1 activated StAR promoter; HEK293T StAR-luciferase reporter, SF-1/DAX-1 repression relief; inhibition, % at 6.8 µM; 1.1% of 370,000 active; AID 652010;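 active = inhibition above the mean over all tested compounds plus 3 SD, cut at about 3.6% in these data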;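 also: higher inhibition means more luminescence from relief of DAX-1 repression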
DAX1 inh-2: NR0B1 (DAX1) inhibition | P51843 | HEK293 Gal4-DAX1 luciferase reporter, luminescence | inhibition, % at 6.75 µM | 0.99% of 340,000 active;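 active = inhibition above the mean over all tested compounds plus 3 SD, cut at about 4.2% in these data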;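 also: inhibition shows as a rise in luminescence from relieved DAX1 repression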
ssDAF12 agonist: S. stercoralis DAF-12 activation, primary screen. HEK293 ssDAF-12/GRIP1 lit1-tk-luc reporter, luminescence; % of 3 µM dafachronic acid response. activation, % at 6.8 µM. 1% of 370,000 active. AID 652126;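 active = activation above the mean over all tested compounds plus 3 SD, cut at about 0.9% in these data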
GAA850 FXN act: increases GAA850 frataxin promoter reporter activity | 0.56% of 360,000 active | activation, % at 6 µM | HEK293 lucGAA850 FXN promoter luciferase reporter, 24 h; percent of 10 µM SAHA response;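 active = activation above the average of all compounds screened plus 3 SD, cutoff fixed separately per campaign, cut at about 7.5% in these data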
hcDAF-12 act: H. contortus DAF-12 activation, primary screen; HEK293 hcDAF-12 lit1-tk-luc reporter, luminescence; 0% DMSO, 100% Δ7-dafachronic acid; activation, % at 6.8 µM; 1.4% of 370,000 active; AID 652067;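 active = activation above the mean of all tested compounds plus 3 SD, cut at about 5.5% in these data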
hgDAF-12 ag: hgDAF-12 agonism, primary luciferase screen; HEK293 GAL4-hgDAF12 UAS-luciferase reporter, agonist luminescence; normalized to butyrate control; activation, % at 6.8 µM; 1.8% of 370,000 active; AID 687014;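 active = activation above a cutoff set at the mean of all screened compounds plus 3 SD, cut at about 10% in these data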
DAX1 conf: NR0B1 (human) inhibition, confirmation; inhibition, % at 6.8 µM; 87% of 2,400 active; shares compounds with DAX1 inh-1; AID 652134; HEK293T StAR-promoter luciferase reporter, SF-1/DAX-1 repression;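 active = inhibition above the average of every tested compound plus 3 SD, cut at about 3.8% in these data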;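 also: active compounds raise luminescence by relieving repression of the StAR reporter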
SF1 mutant ctr: nonselective inhibitor or artifact in SF-1 mutant DAX1 counter-screen; shares compounds with DAX1 inh-1; HEK293 StAR-luciferase, SF-1 AF2 mutant, luminescence; inhibition, % at 6.8 µM; 78% of 2,400 active;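 active = inhibition above the mean of all tested compounds plus 3 SD, cut at about 3% in these data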
LXRb hcDAF ctr: activates human LXR-beta, counter-screen for hcDAF-12 agonists; shares compounds with hcDAF-12 act; 3,400 tested, under 10 active; AID 743027; activation, % at 6.8 µM; HEK293 Gal4-LXR tk-luc reporter, luminescence, 24 h; normalized: DMSO 0%, positive control 100%;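 active = mean percent activation of the reporter above a cutoff set as the average over tested compounds plus their standard deviation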
Target sequence (P55055 whole entry, looked up, the tested form may be a part): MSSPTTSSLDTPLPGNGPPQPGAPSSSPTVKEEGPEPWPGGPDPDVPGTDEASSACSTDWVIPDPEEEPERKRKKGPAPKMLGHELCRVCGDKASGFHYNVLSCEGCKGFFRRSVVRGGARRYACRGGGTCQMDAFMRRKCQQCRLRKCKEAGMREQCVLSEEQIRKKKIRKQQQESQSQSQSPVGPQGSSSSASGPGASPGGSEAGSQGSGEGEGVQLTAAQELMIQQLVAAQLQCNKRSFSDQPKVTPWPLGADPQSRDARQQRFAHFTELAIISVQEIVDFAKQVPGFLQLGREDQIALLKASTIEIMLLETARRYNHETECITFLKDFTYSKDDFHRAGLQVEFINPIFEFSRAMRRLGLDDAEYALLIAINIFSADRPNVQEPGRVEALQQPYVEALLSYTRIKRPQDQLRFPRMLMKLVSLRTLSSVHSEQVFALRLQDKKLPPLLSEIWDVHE
hcDAF12 conf: confirmation of H. contortus DAF-12 agonists; activation, % at 6.8 µM; AID 743032; shares compounds with hcDAF-12 act; 61% of 3,400 active; HEK293 hcDAF-12 lit1-tk-luc reporter, luminescence; % of Δ7-dafachronic acid response;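 active = mean activation across triplicate tests above the threshold derived from the earlier primary screen, cut at about 5.5% in these data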
hgDAF12 conf: confirmation of H. glycines DAF-12 agonists. shares compounds with hgDAF-12 ag. 80% of 3,300 active. HEK293 GAL4-hgDAF12 luciferase reporter, agonist mode; percent of butyrate response. activation, % at 6.8 µM. AID 743050;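 active = mean activation over triplicate wells above the hit cutoff derived from the earlier primary screen, cut at about 11% in these data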
LXRb DAF12 ctr: activates human LXR-beta, counter-screen for DAF-12 agonists; shares compounds with hgDAF-12 ag; AID 743051; HEK293 Gal4-LXR luciferase reporter, 24 h; 3,300 tested, under 10 active; activation, % at 6.8 µM;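 active = mean activation of the triplicate above a set limit carried over from the primary screen, none filed active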
A number is an active result; - = inactive; . = no result shown. Sampled rows, rich in hits. Any-hit rate of the full collection: about 4.5%.

SMILES | DAX1 inh-1 | DAX1 inh-2 | ssDAF12 agonist | GAA850 FXN act | hcDAF-12 act | hgDAF-12 ag | LXRb hcDAF ctr | hcDAF12 conf | others
Cc1ccc(C(=O)NCCN2CCC3(CC2)C(=O)NCN3c2ccccc2)cc1 | - | . | - | . | - | - | . | .
COc1ccccc1CCNCc1cc2c(cc1[N+](=O)[O-])OCO2 | - | - | 0.9 | - | 8.4 | - | - | -
CCC1C2CC3C4N(C)c5ccccc5C45CC(C2C5O)N3C1O (stereo unspecified) | - | . | - | - | - | - | . | .
CN(C)C(=O)Oc1ccc(-c2cn3cc(Cl)ccc3n2)cc1 | 6.1 | - | - | - | 7.8 | 17 | - | - | DAX1 conf=16;SF1 mutant ctr=6.3;hgDAF12 conf=15;LXRb DAF12 ctr=-
Cn1c(O)c(/C=C2\C=Nc3ccccc32)c(=O)n(C)c1=O | - | - | - | - | 7.7 | - | - | -
CC1CC(OP(O)(=S)c2ccc(N(C)C)cc2NC(=O)c2cccs2)CC(C)(C)C1 (stereo unspecified) | - | - | - | - | 8.8 | 11 | - | -
COc1cc(/C=C2/C(=O)NC(=O)N(c3ccccc3)C2=O)ccc1O | - | - | - | - | 7.0 | - | - | -
CC(=NCCc1ccccc1)c1c(O)n(C)c(=O)n(C)c1=O | - | - | - | - | - | - | . | .
COC1C(C)OC(OC2CC(C)(O)Cc3cc4c(c(O)c32)C(=O)c2c(O)cc3c(c2C4=O)OC2OC3(C)C(O)C(N(C)C)C2O)C(OC)C1(C)OC (stereo unspecified) | - | - | - | - | - | - | . | .
CC/C(=N\NC(=O)c1ccccc1Cl)c1c(O)n(C2CCCCC2)c(=O)[nH]c1=O | - | - | - | - | - | - | . | .
S=C(NCCc1ccccc1)N1Cc2ccc(Br)cc2-n2nncc2C1 | - | . | - | . | - | - | . | .
CC(=Nc1ccccc1N)c1c(O)n(C)c(=O)n(C)c1=O | - | 4.5 | - | - | 6.6 | - | - | -
COc1ccc(Br)cc1CNCCc1ccc2c(c1)OCO2 | - | - | - | - | - | - | . | .
N#CC1c2ccccc2-n2nncc2CN1S(=O)(=O)c1cc(Cl)cc(Cl)c1 (stereo unspecified) | - | - | - | - | - | - | . | .
Nc1cc(C(=O)Nc2ccccc2F)ccc1N1CC2CC(C1)c1cccc(=O)n1C2 (stereo unspecified) | - | - | - | - | 7.0 | - | - | -
CC/C(=N\NC(=O)c1ccccc1)c1c(O)n(C2CCCCC2)c(=O)[nH]c1=O | 4.8 | - | - | - | - | 15 | . | . | DAX1 conf=-;SF1 mutant ctr=-;hgDAF12 conf=-;LXRb DAF12 ctr=-
COc1ccc(-c2cc(=NCCC(=O)O)c3cc(C)ccc3o2)cc1 | 7.0 | - | - | - | 6.5 | 23 | . | . | DAX1 conf=13;SF1 mutant ctr=8.8;hgDAF12 conf=10;LXRb DAF12 ctr=-
CC(C)[C@H](NC(=O)N1C[C@H]2C[C@@H](C1)c1cccc(=O)n1C2)C(=O)Nc1ccccc1F | - | - | - | - | - | - | . | .
Cc1ccc(OCCOc2cccc(C=C3C(=O)NC(=O)NC3=O)c2)cc1 | - | - | 1.1 | - | 6.6 | 12 | - | 7.3
